Structures can show the parent of a compound that is named as a salt.

The values below come from the supplement of paper PMC9023506.

This assay has as its system Danio rerio larvae (5 dpf). As to the kind of experiment: startle response to 20-s acoustic pulses, difference vs DMSO (percentage points (treated minus DMSO)); higher = more of the behaviour than the DMSO vehicle control. The settings on record: 10 µM; exposure time: 3 h pre-incubation + 3 h imaging. On the procedure:
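5-dpf wild-type zebrafish larvae were imaged in 96-well plates. They were treated with 190 Tocris FDA-approved drugs at 10 µM (1 µl/ml DMSO) for 3 h before and 3 h during imaging at 28.5 °C, 48 larvae per drug. Automated image analysis gave % time moving and optomotor responses. Values are drug group mean minus DMSO vehicle mean (n=844), in percentage points, for 10 behaviours.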
As for `NS(=O)(=O)Cc1noc2ccccc12` [Zonisamide], the “startle response to 20-s acoustic pulses” value came to 8.21. Consider `COc1c(C)c2c(c(O)c1C/C=C(\C)CCC(=O)O)C(=O)OC2` [Mycophenolic acid], for which the “startle response to 20-s acoustic pulses” value was found to be 2.15. The value for `CCc1ccc(CCOc2ccc(CC3SC(=O)NC3=O)cc2)nc1` (stereo not given) [Pioglitazone hydrochloride] was -3.21; that for `Nc1ncn([C@H]2C[C@H](O)[C@@H](CO)O2)c(=O)n1` [Decitabine] was -0.522. On to `Cc1nc(-c2ccc(OCC(C)C)c(C#N)c2)sc1C(=O)O` [Febuxostat], for which the “startle response to 20-s acoustic pulses” value was found to be 2.71. The value for `Nc1nc(Cl)nc2c1ncn2[C@@H]1O[C@H](CO)[C@@H](O)[C@@H]1F` [Clofarabine] was 5.05; that for `OC(c1cc(C(F)(F)F)nc2c(C(F)(F)F)cccc12)C1CCCCN1` (stereo not given) [Mefloquine hydrochloride] was -13.3; that for `NS(=O)(=O)c1cc(C(=O)O)c(NCc2ccco2)cc1Cl` [Furosemide] was -4.02. As for `COc1ccccc1OCC(O)CN1CCN(CC(=O)Nc2c(C)cccc2C)CC1` (stereo not given) [Ranolazine dihydrochloride], the figure is 2.42; as for `COc1ccccc1Oc1c(NS(=O)(=O)c2ccc(C(C)(C)C)cc2)nc(-c2ncccn2)nc1OCCO` [Bosentan], 6.71; as for `C[C@H](Cc1cc2c(c(C(N)=O)c1)N(CCCO)CC2)NCCOc1ccccc1OCC(F)(F)F` [Silodosin], 2.96. As for `Cn1cnc([N+](=O)[O-])c1Sc1ncnc2[nH]cnc12` [Azathioprine], the figure is -1.29. As to `O=C(O)c1cc(/N=N/c2ccc(S(=O)(=O)Nc3ccccn3)cc2)ccc1O` [Sulfasalazine], the “startle response to 20-s acoustic pulses” value was -1.02.

Turning to `O=C(O)CCCc1ccccc1` [Sodium 4-Phenylbutyrate], the “startle response to 20-s acoustic pulses” value is -5.04. As for `N[C@@H]1[C@H]2CN(c3nc4c(cc3F)c(=O)c(C(=O)O)cn4-c3ccc(F)cc3F)C[C@@H]12` [Trovafloxacin mesylate], the figure is -7.29; as for `CN(CCOc1ccc(NS(C)(=O)=O)cc1)CCc1ccc(NS(C)(=O)=O)cc1` [Dofetilide], 0.873. The value for `CC(C)COCC(CN(Cc1ccccc1)c1ccccc1)N1CCCC1` (stereo not given) [Bepridil hydrochloride] was -5.17. As for `CCOc1nc2cccc(C(=O)O)c2n1Cc1ccc(-c2ccccc2-c2noc(=O)[nH]2)cc1` [Azilsartan], the figure is 3.96.

As to `CC(C)OC(=O)C(C)(C)Oc1ccc(C(=O)c2ccc(Cl)cc2)cc1` [Fenofibrate], the “startle response to 20-s acoustic pulses” value was -3.27. The value for `CN/C(=N\CCSCc1nc[nH]c1C)NC#N` [Cimetidine] was 7.14; that for `CN(C)CCC[C@@]1(c2ccc(F)cc2)OCc2cc(C#N)ccc21` [Escitalopram oxalate] was -6.28; that for `CCOc1nc2cccc(C(=O)O)c2n1Cc1ccc(-c2ccccc2-c2nnn[nH]2)cc1` [Candesartan] was 10.6. Regarding `CNCc1ccc(-c2[nH]c3cc(F)cc4c3c2CCNC4=O)cc1` [Rucaparib camsylate], the “startle response to 20-s acoustic pulses” value was -4.08. As for `O=C(O[C@@H]1C[C@@H]2C[C@H]3C[C@H](C1)N2CC3=O)c1c[nH]c2ccccc12` [Dolasetron mesylate], the figure is 2.42; as for `CC#C[C@]1(O)CC[C@H]2[C@@H]3CCC4=CC(=O)CCC4=C3[C@@H](c3ccc(N(C)C)cc3)C[C@@]21C` [Mifepristone], 0.769. For `CCOC(=O)c1ncn2c1CN(C)C(=O)c1cc(F)ccc1-2` [Flumazenil], the “startle response to 20-s acoustic pulses” value was -1.57. As for `CC(C)C(=O)Nc1ccc([N+](=O)[O-])c(C(F)(F)F)c1` [Flutamide], the “startle response to 20-s acoustic pulses” value was -5.19. As for `N#Cc1ccc(C(c2ccc(C#N)cc2)n2cncn2)cc1` [Letrozole], the “startle response to 20-s acoustic pulses” value was found to be 5.37. As for `CC(CCc1ccc(O)cc1)NCCc1ccc(O)c(O)c1` (stereo not given) [Dobutamine hydrochloride], the figure is 2.42.

As for `Cc1cn([C@H]2C=C[C@@H](CO)O2)c(=O)[nH]c1=O` [Stavudine], the “startle response to 20-s acoustic pulses” value is -0.918. As for `CC(C)n1c(/C=C/C(O)CC(O)CC(=O)O)c(-c2ccc(F)cc2)c2ccccc21` (stereo not given) [Fluvastatin sodium], the figure is 1.71. As for `C=CC(=O)N1CCC[C@@H](n2nc(-c3ccc(Oc4ccccc4)cc3)c3c(N)ncnc32)C1` [Ibrutinib], the figure is 3.06. For `COc1cccc2c1C(=O)c1c(O)c3c(c(O)c1C2=O)C[C@@](O)(C(=O)CO)C[C@@H]3O[C@H]1C[C@H](N)[C@H](O)[C@H](C)O1` [Doxorubicin hydrochloride], the “startle response to 20-s acoustic pulses” value was 3.62. The value for `CCOc1cc(CC(=O)N[C@@H](CC(C)C)c2ccccc2N2CCCCC2)ccc1C(=O)O` [Repaglinide] was -5.51; that for `CC(=O)O[C@H]1C(=O)[C@@]2(C)[C@H]([C@H](OC(=O)c3ccccc3)[C@]3(O)C[C@H](OC(=O)[C@H](O)[C@@H](NC(=O)c4ccccc4)c4ccccc4)C(C)=C1C3(C)C)[C@]1(OC(C)=O)CO[C@@H]1C[C@@H]2O` [Taxol] was -0.529; that for `CC1(C)O[C@@H]2[C@@H](CO[C@@]3(COS(N)(=O)=O)OC(C)(C)O[C@@H]23)O1` [Topiramate] was 0.811. The value for `CCCN(CCC)S(=O)(=O)c1ccc(C(=O)O)cc1` [Probenecid] was 1.66; that for `Brc1c(NC2=NCCN2)ccc2nccnc12` was -4.57. `CN1CCC[C@@H]1Cc1c[nH]c2ccc(CCS(=O)(=O)c3ccccc3)cc12` [Eletriptan hydrobromide]: the “startle response to 20-s acoustic pulses” value stood at 1.42.

As for `C#CCN[C@@H]1CCc2ccccc21` [Rasagiline mesylate], the “startle response to 20-s acoustic pulses” value is 2.17.
